# Measured values from PubChem BioAssay AID686978 (National Center for Advancing Translational Sciences (NCATS), 2013).
# Among all 420,000 compounds or so, about 64,000 (15%) were called active. Not shown: some 27% with an inconclusive outcome. Only a sample is shown. Values without a mark were called inactive. Calls come from the whole dose curve; as a rule, active = well fitted inhibition curve with a large enough effect; inconclusive = small, poorly fitted or top-dose-only effect; inactive = flat fitted curve, though single readings scatter.
# Assay: qHTS for Inhibitors of human tyrosyl-DNA phosphodiesterase 1 (TDP1): qHTS in cells in absence of CPT; note: nearly all actives have a fitted effect of over 55% in size
# Details: DT40 Tdp1-/- hTDP1 cells, no CPT, ATP luminescence, 48 h; activity change, negative = growth inhibition: at 46.2 µM (top of the series)
# Summary of the method: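 DT40 Tdp1-/-;hTDP1 cells, no CPT (DMSO vehicle only), 400 cells/well; compounds pin-transferred; ≥48 hr, 37 °C; CellTiter-Glo 30 min RT dark, luminescence read.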
# % is set by controls: 0 for no effect and ±100 for the full control effect; potency is the fitted concentration of half-maximal effect.
Compound,"activity change, negative = growth inhibition [%]",Potency
CCN(Cc1ccncc1)C(=O)c1cccc(S(=O)(=O)N2CCOCC2)c1,-1.97,
COC(=O)c1cnn2c(C(F)(F)F)cc(-c3ccco3)nc12,-7.72,
CC(C)(C)c1ccc(/C=C2\Oc3c(ccc(O)c3CN3CCN(CCO)CC3)C2=O)cc1,-24.5,
O=C(NNc1cc(Cl)ccc1Cl)c1cccnc1Cl,-2.92,
COCC(=O)N1CCCC(C(=O)c2ccc(C(F)(F)F)cc2)C1 (stereo unspecified),4.79,
C[C@@H](NC(=O)[C@@H]1Cc2ccccc2CN1)C(=O)NC1CCCC1,4.68,
COc1ccc(CC(=O)NC(C)CCc2ccccc2)cc1 (stereo unspecified),-14.4,
CCOC(=O)c1ccccc1NC(=O)c1sc2nc(-c3ccc(F)cc3)cn2c1C,-0.672,
CC1CC2=C(CC1/C=N/NC(N)=S)C(C)(C)CCC2 (stereo unspecified),,3.26 µM (active)
Cc1cccc(C(=O)OCC(=O)NCC(C)C)c1O,-2.49,
CCOc1ccc(S(=O)(=O)Nc2ccncc2)c(C)c1C,-7.83,
Cc1cc(C)n2nc(C(=O)Oc3ccc4c(c3)OCO4)nc2n1,-23.2,
CCc1c(O)nc(SCC(=O)N2CCCCC2)n(-c2ccccc2C)c1=O,-13.4,
COCCNc1cc(NCCOC)c([N+](=O)[O-])cc1[N+](=O)[O-],13.4,
CO[C@H]1[C@@H](O)[C@H](N)[C@@H](O[C@H]2O[C@H]([C@H](C)N)CC[C@H]2N)[C@H](O)[C@@H]1N(C)C(=O)CN,-9.26,
CCCOc1ccc(C(=O)CCC(=O)OC(C)C(=O)Nc2ccc(NC(C)=O)cc2)cc1 (stereo unspecified),-9.79,
CCc1cccc(C)c1Nc1c(-c2ccc(N(C)C)cc2)nc2ncccn12,,10.3 µM (active)
CCCSc1nc2c(c(=O)n(C)c(=O)n2C)n1Cc1ccc(C)cc1,,16.4 µM (active)
Cc1cc2c(cc1C)N(Cc1ccccc1)C1=NCCCN12,,13 µM (active)
CC1CC(C)(C)CC2(C1)NC(=O)N(CC(=O)Nc1nccs1)C2=O (stereo unspecified),3.31,
O=C1c2cccc(OCC(=O)N3N=C(c4cccs4)CC3c3ccc(F)cc3)c2CCN1Cc1ccccc1 (stereo unspecified),,9.2 µM (active)
Cc1ccc(NC2CCCN(C(=O)CCC3(C)CC3)C2)cc1C (stereo unspecified),-29.4,

Compound,"activity change, negative = growth inhibition [%]",Potency
CCOC(=O)CCCCCC(=O)Nc1ccc2c(c1)CC(=O)N([C@@H](C)CO)C[C@H](C)[C@@H](CN(C)Cc1ccccc1)O2,-22.9,
CC(C)n1ncc2c(C(=O)N3CCN(Cc4cccs4)CC3)cc(C3CC3)nc21,,25.9 µM (active)
COc1cc(SC)ccc1C(=O)NCCOc1ccccc1Cl,-30,
CCOc1ccc(NC(=O)c2ccc(NC(=O)C3CCCO3)cc2)cc1 (stereo unspecified),-1.68,
Cn1c(CCN2CCCCCC2)nc2cc(NC(=O)Nc3ccccc3)ccc21,,23.1 µM (active)
CCOC(=O)c1cccc(NC(=O)CCOc2ccccc2)c1,-11.2,
Cc1[nH]n(C)c(=O)c1N=Nc1ccc(S(C)(=O)=O)cc1,-14.6,
Cc1ccc(S(=O)(=O)N[C@@H](Cc2ccccc2)C(=O)N2CCC(C(=O)N[C@H](C(=O)O)C(C)O)CC2)cc1 (stereo partly specified),10.3,
Oc1cc2c(cc1O)CN(C(=S)NCCc1ccc(Cl)cc1)CCC2,,8.91 µM (active)
COc1ccc(-c2nn(-c3ccccc3)cc2/C=C\C(=O)N2CCOCC2)cc1[N+](=O)[O-],2.01,
CCN1CCC(O)(/C=C/c2ccc(C)cc2)C(C(=O)/C=C/c2ccc(C)cc2)C1 (stereo unspecified),,4.61 µM (active)
Cc1c(C(=O)NNC(=O)c2ccncc2)oc2ccccc12,-22.1,
Cc1ccc(CN2CC(C(=O)NNC(=O)Cn3ccc(C(F)(F)F)n3)CC2=O)cc1 (stereo unspecified),8.84,
O=[N+]([O-])c1cccc(S(=O)(=O)N2CCCCCC2)c1,-29.9,
CCOC(=O)CSc1nnc(-c2ccncc2)o1,-15.1,
CC(C)(C)c1nnc(N/N=C/c2ccc(O)cc2)n(N)c1=O,-21.3,
CCCS(=O)(=O)N1CCCC(C(=O)NCc2ccco2)C1 (stereo unspecified),-13.9,
CC(=O)Oc1ccc(N(C(C)=O)S(=O)(=O)c2ccc3ccccc3c2)cc1Br,-24.3,
CCC1(C2CCN(C(=O)c3cccc(F)c3F)CC2)NC(=O)N(CCc2scnc2C)C1=O (stereo unspecified),-4.82,
CCN1CCN(C(=O)CN(C)S(=O)(=O)c2ccc3ccccc3c2)CC1,-1.29,
CCC(=O)c1ccc(N2CCN(C(=O)c3cc([N+](=O)[O-])ccc3F)CC2)c(F)c1,,16.4 µM (active)
Cc1cc(=O)n2nc(N3CCCC(C(=O)N4CCN(C)CC4)C3)sc2n1 (stereo unspecified),-15.7,

Compound,"activity change, negative = growth inhibition [%]",Potency
Cc1ccc(S(=O)(=O)N2CCOCC2)cc1NC(=O)CSc1nnc(N)s1,-2.06,
COc1ccccc1CNC(=O)CCn1c(=O)c2ccccc2n(CC(=O)Nc2cccc(Cl)c2)c1=O,,18.4 µM (active)
C#CCOCCOCCOCCNc1nc(N2CCN(C(=O)C([C@@H](C)CC)n3cc(C(N)COC(=O)C(F)(F)F)nn3)CC2)nc(N2CCN(C(=O)[C@H](CCCCN)n3cc(C(N)CC(C)C)nn3)CC2)n1 (stereo partly specified),-1.26,
CCN(CC)S(=O)(=O)c1ccc(N(C)Cc2cccc(OC)c2OC)nc1,,18.4 µM (active)
CCNc1nc(N)nc(Oc2ccc(OCC)nn2)n1,-5.62,
Cn1c(CC(=O)Nc2ccccc2)nnc1SCC(=O)c1ccccc1,1.42,
CCc1cc(=O)oc2cc(OCC(=O)N3CCCc4ccccc43)ccc12,-0.399,
CCOC(=O)CSc1nc2ccc(C)cc2[nH]1,-12.5,
COc1ccccc1CCC(=O)NNC(=O)c1ccncc1,4.68,
Cc1cc(C)cc(NC(=S)NCCCN2CCOCC2)c1,1.47,
COc1ccc(C(=O)CSc2nnc(-c3ccco3)o2)cc1,-17.3,
CCOC(=O)N1CCC(Nc2c(NCCN3CCN(c4cccc(Cl)c4)CC3)c(=O)c2=O)CC1,-11.3,
CCOC(=O)COc1nc(C)cc(C(F)(F)F)c1C#N,-3.92,
CCCN1CNC(=S)N(CCc2ccccc2)C1,-27.4,
Cc1cc(NC(=O)c2cccc(Cl)c2)ccc1-c1cc2ccccc2oc1=O,,23.1 µM (active)
O=C(NCc1cccnc1)c1ccc2nc([C@@H]3O[C@H](CO)[C@H](O)[C@H](O)[C@H]3O)[nH]c2c1,-3.78,
CSc1nc(C)cc(SC(C(C)=O)C(=O)Nc2ccccc2)n1 (stereo unspecified),-1.76,
CC(C)Oc1ccc(Cc2n[nH]c(=S)n2Cc2ccccc2)cc1Cl,-21.3,
Cc1ccc(Cn2c(=O)n(CCCC(=O)NCc3ccccc3Cl)c(=O)c3ccccc32)cc1,-2.45,
O=C(O)c1ccc(N=NN2CCOCC2)cc1,-15.9,
COc1ccc(NC(C)=O)cc1NC(=O)CN1CCN(c2ccc(F)cc2)CC1,-26.4,
CCOC(=O)c1c(C)[nH]c(C(=O)OCC(=O)c2ccc(OC)cc2OC)c1C,-18.7,
